Source: PubChem (National Center for Advancing Translational Sciences (NCATS))
Most compounds without a hit are left out; they make up all but 15% or so of the library.
Pf growth 48h – Primary qHTS for delayed death inhibitors of the malarial parasite plastid, 48 hour incubation. P. falciparum luciferase growth in erythrocytes, 48 h. Potency, µM (top dose mostly 28.7 µM), hits mostly inhibitors. 310,000 tested, 5.9% active. AID 504832, 2011
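Luciferase-expressing parasites in RBCs, 2% Hct / 0.1% parasitemia final; RPMI 1640 + 0.5% Albumax; 37 C, 5% CO2, one generation; luminescence read-out, lower signal = inhibition.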
HCMV antiviral – qHTS Assay for inhibitors of the human cytomegalovirus (HCMV); HFF cells, HCMV-luciferase reporter, 72 h; active compounds read low; activity change, negative = inhibition, % at 57.5 µM; 410,000 tested, 4.5% active; AID 1259415, 2018; in the data active = activity change below about -60%; inconclusive = no clear call, values can overlap the other calls; inactive = above about -39%
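Two compound doses tested in HFFs infected with HCMV-luciferase, MOI 1 PFU/cell, 72 h at 37C. Lysate luminescence read with OneGlo; data normalized against buffer-only and 10uM Salinomycin inhibitor controls.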
Pf growth 96h – Primary qHTS for delayed death inhibitors of the malarial parasite plastid, 96 hour incubation; P. falciparum luciferase reporter growth, 96 h; Potency, µM (series often up to 28.7 µM), hits mostly inhibitors; 320,000 tested, 6.9% active; AID 504834, 2011
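Readout is luminescence from an integrated firefly luciferase in P. falciparum. Red cells, 2% hematocrit and 0.05% parasitemia final, were cultured with compound through two parasite generations (96 hours) at 37 C, 5% CO2.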
SARS PLP yeast – qHTS of Yeast-based Assay for SARS-CoV PLP; S. cerevisiae expressing SARS-CoV PLpro, growth rescue; Potency, µM (titrated, usually from 32.9 µM), usual class: activators; 330,000 tested, 0.19% active; AID 485353, 2010; calls by dose curve; note: nearly all actives have a fitted effect of over 55% in size
Sm TGR inh – qHTS Assay for the Inhibitors of Schistosoma Mansoni Peroxiredoxins | Schistosoma mansoni thioredoxin glutathione reductase (TGR), Q962Y6 | purified TGR, DTNB reduction, TNB absorbance 405 nm | Potency, µM (highest dose often 114 µM), most hits filed as inhibitors | 360,000 tested, 3% active; note: nearly all actives have a fitted effect of over 60% in size
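First, TGR (20 nM dispensed) and NADPH were mixed with compound. Second, a 15 min room-temperature incubation followed. Third, further NADPH and then DTNB were added to start the reaction. Finally, TNB absorbance was monitored kinetically.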
HCV inhibitor – qHTS Assay for Inhibitors of Hepatitis C Virus (HCV); Huh7.5.1 HCVcc-Cre infection, luciferase reporter, 44 h; Potency, µM (top dose mostly 41.8 µM), usual class: inhibitors; 340,000 tested, 3.4% active
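Compounds are dispensed onto cells plated 4 h earlier at 1,000 per well, with HCVcc-Cre virus (about 0.5 moi) added next. Following 44 h of culture, luminescent signal is measured for 15 sec after 15 min with substrate at room temperature.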
Numbers stand for hits; . = inactive; ? = inconclusive; / = no result shown; [ ] = dose if it differs, or a comment. Unless noted, calls come from the whole dose curve; as a rule, active = well fitted curve in the direction sought with a large enough effect; inconclusive = small, poorly fitted or top-dose-only effect, or another doubt; inactive = no such curve, though single readings can be large; an effect the other way counts as inactive or inconclusive.

SMILES	Pf growth 48h	HCMV antiviral	Pf growth 96h	SARS PLP yeast	Sm TGR inh	HCV inhibitor
CC(C)C1OC(c2cccc(NC(=O)c3cccs3)c2)OCC1(C)C (stereo unspecified)	1.9µM	.	?	.	.	?
CCOC(=O)C1=CN(CC)S(=O)(=O)NC1c1ccc(C(F)(F)F)cc1 (stereo unspecified)	/	.	/	.	/	.[8.37 µM]
CC(=O)Nc1ccc(NC(=O)C(C)OC(=O)C2CCN(S(=O)(=O)c3cccs3)CC2)cc1 (stereo unspecified)	.	.	.	.	.	.
Cc1ccc(C2CN=NC23CCc2ccccc2C3=O)cc1 (stereo unspecified)	/	.	3.7µM	.	.	.
Cc1nn(C)cc1CN(C)C(=O)c1cc2nc(-c3ccco3)cc(C(F)(F)F)n2n1	?	.	.	.	35.5µM	.
CC1=C(C(=O)OC2CCCC2)C(c2ccc(C)o2)C2=C(CC(c3cccs3)CC2=O)N1 (stereo unspecified)	9.3µM	.	.	.	?	?
CCCCCOC(=O)c1ccc(OC(=O)c2sc3ncn(Cc4cccc(F)c4)c(=O)c3c2C)cc1	/	.	/	/	.	/
O=C(/C=C/c1ccco1)N(Cc1cccc(Br)c1)C1CCS(=O)(=O)C1 (stereo unspecified)	?	.	?	.	3.2µM	.
CCOc1ccc(C(C)(C)C)cc1S(=O)(=O)n1nc(C)cc1C	4.7µM	.	8.3µM	.	.	?
COc1ccc2c(Sc3ccc(Cl)cc3)c(C(=O)N3CCCCC3)[nH]c2c1	/	-101	/	/	.	/
Cn1nc(C(=O)NCCOc2ccccc2)c2ccccc2c1=O	.	.	.	.	.	.
Cc1ccc(N=Nc2ccc(O)c3ncccc23)cc1C	?	-98	?	.	?	?
COCCN1CCN(C(=O)c2ccc3oc(CCc4ccccc4)nc3c2)CC1	.	.	.	.	.	/
Cc1cccc(NC(=O)CCS(=O)(=O)c2ccc3c(c2)n(C)c(=O)c(=O)n3C)c1C	/	.	/	/	.	/
Cc1ccc(Cn2c(=N)c(C(=O)NCC3CCCO3)cc3c(=O)n4ccccc4nc32)cc1 (stereo unspecified)	?	.	?	.	.	?
O=C(c1ccccc1)N(Cc1cccc(Br)c1)C1CCS(=O)(=O)C1 (stereo unspecified)	.	?	.	.	.	.
O=C(O)c1ccc(NS(=O)(=O)c2ccc3c(c2)C2C=CCC2C(c2ccccc2F)N3)cc1 (stereo unspecified)	.	.	?	.	28µM	.
Cn1nnnc1SCC(=O)Nc1ccc(S(=O)(=O)N2CCOCC2)cc1	.	?	.	.	.	.
Cc1ccccc1OCC(=O)NS(=O)(=O)c1ccc(Cl)cc1	.	.	5.22µM	.	.	.
COCCNC(=O)C1CCCN(C(=O)c2cc(-c3ccccc3)cs2)CC1 (stereo unspecified)	/	.	/	/	/	/
O=C(Nc1ccc2ccccc2n1)c1ccccc1	.	.	.	.	.	.
COC(=O)c1c(NC(=O)C(=O)NCCCN2CCOCC2)sc2c1CCCC2	.	.	?	.	.	22.4µM
CCCCN(CC)C(=O)C1CCCN(c2ncnc3c2nc2n3CCCCC2)C1 (stereo unspecified)	/	.	/	/	.	/
CCN(CC(=O)NC(C)(C)C)C(=O)CCl	11.7µM	?	?	.	50.1µM	?
COc1cccc(Nc2nc(-c3ccccc3)nc3ccccc23)c1	.	.	.	.	.	10µM
Cc1ccccc1N1C(=O)c2sc3nc4c(c(=O)n3c2C1=O)CCC4	?	/	?	.	?	.
C[N+](C)(C)CCN(Cc1ccc(Cl)cc1)c1ccccn1	6.6µM	-63	2.3µM	.	.	.
Cc1ccc(CNC(=O)Cn2c3ncccc3c(=O)n2-c2ccc(C)cc2)cc1	/	.	/	/	.	/
O=S1(=O)N=C(Nc2ccc(O)c(CN3CCCCC3)c2)c2ccccc21	1.5µM	.	?	.	.	.
Cc1cc(C)cc(NC(=O)C2CCCN(S(=O)(=O)c3cnc[nH]3)C2)c1 (stereo unspecified)	.	.	3.3µM	.	.	.
